“And” between values parts separate entries of the source, which are not always exact repeats. Equal entries are not always repeated. About 83,000 compounds went through this panel and 20% of them were active in at least one assay; those are over-represented in the sample as a whole.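 Growth was measured after 48 h exposure to one concentration of compound in 96-well plates. Values under 10 count as active.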 The source made the active and inactive calls.

Common to all, as to test: NCI-60 one-dose screen, 48 h (100 = growth as untreated, 0 = no growth, -100 = all killed)
Experiment [1] deals with HCT-15 colon. The conditions noted are these: 10 µM unless noted.
In experiment [2] the test system is HT29 colon. The conditions noted are these: 10 µM unless noted.
Experiment [3] relates to SNB-75 CNS. The conditions noted are these: 10 µM unless noted.
In experiment [4] the test system is SNB-19 CNS. The conditions noted are these: 10 µM unless noted.
The subject of experiment [5] is U251 CNS. The conditions noted are these: 10 µM unless noted.
In experiment [6] the test system is PC-3 prostate. The conditions noted are these: 10 µM unless noted.
In experiment [7] the test system is SK-MEL-5 melanoma. The conditions noted are these: 10 µM unless noted.
In experiment [8] the test system is UACC-62 melanoma.
Experiment [9] relates to LOX IMVI melanoma. Particulars: 10 µM unless noted.
In experiment [10] the test system is SK-MEL-28 melanoma. Particulars: 10 µM unless noted.
For experiment [11], the system named is SK-MEL-2 melanoma. Particulars: 10 µM unless noted.
Experiment [12] relates to EKVX NSCLC. Particulars: 10 µM unless noted.
For experiment [13], the system named is SN12C renal. Particulars: 10 µM unless noted.
In experiment [14] the test system is UO-31 renal. Particulars: 10 µM unless noted.
Experiment [15] concerns TK-10 renal.
Experiment [16] has as its system ACHN renal. Particulars: 10 µM unless noted.
Experiment [17] relates to CAKI-1 renal. Particulars: 10 µM unless noted.
Experiment [18] concerns A498 renal. Particulars: 10 µM unless noted.
For experiment [19], the system named is CCRF-CEM leukemia. The conditions noted are these: 10 µM unless noted.
The test system of experiment [20] is MOLT-4 leukemia. Particulars: 10 µM unless noted.

`Cc1cc2ccccc2c2cc3ccccc3cc12`: the growth was 82.4% (inactive) in experiment [1]; 88.3% (inactive) in [2]; 100% (inactive) in experiment [3]; 105% (inactive) in experiment [4]; 102% (inactive) in experiment [5]; 90.8% (inactive) in experiment [6]. Besides, the growth was 89.8% (inactive) in experiment [7]; 87.8% (inactive) in experiment [8] (10 µM unless noted); 95.4% (inactive) in [9]; 107% (inactive) in [10]; 92.6% (inactive) in [11]; 82.7% (inactive) in [12]. Moreover, the growth in experiment [13] is 98.3% (inactive); in experiment [14], 78.8% (inactive); in experiment [15] (10 µM unless noted) it was 98.8% (inactive); in [16], 92.8% (inactive); in [17], 88.8% (inactive); in [18] it was 88.5% (inactive). Further, the growth in experiment [19] is 97% (inactive); in experiment [20] it was 65.6% (inactive).

Consider `CCOc1ccc(/C=C\C(=O)O)cc1`, for which the growth in experiment [1] was 105% (inactive); in experiment [2], 105% (inactive); in experiment [3], 104% (inactive); in experiment [4], 106% (inactive); in experiment [5] it was 103% (inactive); in experiment [6] it was 102% (inactive). Besides, the growth in experiment [7] was 108% (inactive); in experiment [8] (10 µM unless noted), 109% (inactive); in [9], 105% (inactive); in experiment [10] it was 107% (inactive); in experiment [11] it was 114% (inactive); in experiment [12] it was 115% (inactive). Also, the growth in experiment [13] is 101% (inactive); in [14] it was 98.7% (inactive); in experiment [15] (10 µM unless noted), 109% (inactive); in experiment [16] it was 109% (inactive); in [17], 113% (inactive); in experiment [18], 101% (inactive). The growth in experiment [19] is 96% (inactive); in experiment [20], 92% (inactive).

For the molecule `CCOC(=N)c1ccc(C(=N)OCC)cc1`, the growth is 96.4% (inactive) in [1]; 101% (inactive) in experiment [2]; 103% (inactive) in experiment [3]; 91.4% (inactive) in experiment [4]; 102% (inactive) in [5]; 103% (inactive) in [6]. In addition, the growth in experiment [7] was 95.7% (inactive); in experiment [8] (10 µM unless noted), 96.8% (inactive); in [9], 98.1% (inactive); in [10] it was 101% (inactive); in experiment [11], 103% (inactive); in [12], 90.2% (inactive). Further, the growth in experiment [13] is 98.4% (inactive); in experiment [14] it was 95.1% (inactive); in experiment [15] (10 µM unless noted) it was 96.6% (inactive); in experiment [16], 102% (inactive); in experiment [17], 99% (inactive); in experiment [18], 90.6% (inactive). Further, the growth was 107% (inactive) in experiment [19] and 111% (inactive) in experiment [20].

On to `COc1cc2oc3cc(=O)cc4oc(-c5ccccc5)cc(c2c2c1CCC(c1ccccc1)O2)c43` (stereo not drawn), for which the growth in experiment [1] was 62.8% (inactive); in [2], 71.9% (inactive); in [3] it was 68.2% (inactive); in experiment [4], 98.9% (inactive); in experiment [5], 87.3% (inactive); in experiment [6], 58.9% (inactive). In addition, the growth is 78% (inactive) in experiment [7]; 73.5% (inactive) in experiment [8] (10 µM); 53% (inactive) and 10.4% (inactive) in experiment [8] (100 µM); 56.7% (inactive) in experiment [9]; 90.1% (inactive) in experiment [10]; 95.8% (inactive) in experiment [11]. For the same molecule, the growth in experiment [12] was 88.4% (inactive); in [13] it was 78.3% (inactive); in [14], 57.9% (inactive); in [15] (10 µM), 120% (inactive); in experiment [15] (100 µM), 59.8% (inactive) and 8.17% (active); in experiment [16], 72.7% (inactive). The growth in experiment [17] is 57.4% (inactive); in experiment [18], 114% (inactive); in experiment [19], 88.3% (inactive); in experiment [20], 72.5% (inactive).

On to `N#CC(=S)Nc1ccc(Cl)c(Cl)c1`, for which the growth in experiment [1] was 13.6% (inactive); in experiment [2], 12.5% (inactive); in [3], -3.27% (active); in [4] it was 4.95% (active); in experiment [5] it was 9.34% (active); in experiment [6] it was 23.1% (inactive). The growth in experiment [7] is -61.7% (active); in experiment [8] (10 µM), 5.74% (active); in [8] (100 µM) it was -12.1% (active) and -100% (active); in experiment [10] it was 25.2% (inactive); in experiment [11], -26.4% (active); in experiment [12], 10.9% (inactive). Also, the growth is -7.92% (active) in experiment [13]; -1.39% (active) in experiment [14]; 17.5% (inactive) in experiment [15] (10 µM); 8.11% (active) and -69.1% (active) in experiment [15] (100 µM); 0.0372% (active) in experiment [16]; -6.76% (active) in experiment [17]. In addition, the growth was -12% (active) in experiment [18], 28.4% (inactive) in [19] and 15.8% (inactive) in experiment [20].

The record behind these values is PubChem BioAssay (NCI).
